Compounds with a hit are over-represented: about 9.5% of the library has one in this group of screens.
RE007 growth inh = qHTS Assay for Inhibitors of the HIV-1 protein Vpr; 360,000 compounds, 0.21% hits; S. pombe RE007 Vpr strain, BacTiter-Glo ATP luminescence, 24 h; Potency, µM (top dose mostly 92.2 µM), most hits filed as inhibitors; active = well fitted falling curve with a large enough effect; inconclusive = small, poorly fitted or top-dose-only effect; inactive = no such curve, though single readings can be large or run the other way; note: nearly all actives have a fitted effect of over 50% in size
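Fission yeast strain RE007, carrying one chromosomally integrated HIV-1 vpr copy, was seeded at OD 0.01 in PMG+AL medium with 23 nL pinned compound. After 24 h at 30 °C and 99% humidity, viability was read by BacTiter-Glo luminescence.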
Pf growth 96h = Primary qHTS for delayed death inhibitors of the malarial parasite plastid, 96 hour incubation | AID 504834, 2011 | P. falciparum luciferase reporter growth, 96 h | 320,000 compounds, 6.9% hits | Potency, µM (doses to about 28.7 µM), hits mostly inhibitors
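Delayed-death screen, second-generation endpoint: infected erythrocytes, 2% hematocrit, 0.05% parasitemia final; 96 hours at 37 C, 5% CO2; luciferase detection reagent; luminescence decrease equals reduced growth.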
Pf growth 48h = Primary qHTS for delayed death inhibitors of the malarial parasite plastid, 48 hour incubation; Potency, µM (doses to about 28.7 µM), hits mostly inhibitors; 310,000 compounds, 5.9% hits; P. falciparum luciferase growth in erythrocytes, 48 h; AID 504832, 2011
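First compound was added to culture medium, then infected red cells at 0.1% parasitemia and 2% hematocrit (final). After incubation at 37 C under 5% CO2, luciferase detection reagent was dispensed and light output recorded.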
SARS PLpro yeast = qHTS of Yeast-based Assay for SARS-CoV PLP; 330,000 compounds, 0.19% hits; S. cerevisiae expressing SARS-CoV PLpro, growth rescue; AID 485353, 2010; Potency, µM (top dose mostly 32.9 µM), hits mostly activators; calls by dose curve; note: nearly all actives have a fitted effect of over 55% in size
NS1 inh = qHTS Assay for Inhibitors of Influenza NS1 Protein Function | Potency, µM (titrated, usually from 46.1 µM) | 270,000 compounds, 0.4% hits | AID 2326, 2010; calls by dose curve; note: actives are rising curves; nearly all actives have a fitted effect of over 50% in size
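Growth recovery, yeast-based: influenza A NS1 expressed in S. cerevisiae causes slow growth, and suppressors are detected by OD600. The parent strain without NS1 is used as positive control.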
Of the large screens only hits and unclear results are named; the others gave an inactive call. Unless noted, calls come from the whole dose curve; as a rule, active = well fitted inhibition curve with a large enough effect; inconclusive = small, poorly fitted or top-dose-only effect, or another doubt; inactive = no such curve, though single readings can be large or run the other way.

CCC(c1nnnn1Cc1ccccc1)N1CCN(C(=O)c2ccco2)CC1 (stereo not given)	NS1 inh inconclusive
C=CCNc1nc(NCc2ccc(N(C)C)cc2)c2sc(-c3ccccc3)cc2n1	none (no result: Pf growth 96h, Pf growth 48h, SARS PLpro yeast, NS1 inh)
COC(=O)c1ccc(S(=O)(=O)N(C2CCCCC2)C2CCCCC2)n1C	Pf growth 96h inconclusive, Pf growth 48h 10µM
CCC1CCCCN1Cc1nc2c(c(=O)n(C)c(=O)n2C)n1Cc1ccccc1 (stereo not given)	Pf growth 96h 7.4µM, Pf growth 48h inconclusive
COc1ccc2c(=O)c(C(=O)NCCc3ccccc3)c[nH]c2c1	none
O=c1nc(N2CCOCC2)nc(N/N=C/c2ccc3c(c2)OCO3)[nH]1	Pf growth 96h 12µM
COc1ccc(C2=CSC3=C(C(=O)c4cccc(S(=O)(=O)N(C)C)c4)CCN23)cc1	Pf growth 96h 8.3µM (no result: Pf growth 48h)
CCCNC(=O)c1ccccc1NC(=O)Cc1ccc(OC)c(S(=O)(=O)N2CCOCC2)c1	none (no result: NS1 inh)
COc1cccc(Nc2nc(NCCO)c3ccccc3n2)c1	none (no result: Pf growth 48h)
CC(C)(C)c1ccc(C(=O)Nc2ccc(NC(=O)c3ccco3)cc2)cc1	Pf growth 96h 10µM, Pf growth 48h inconclusive
CCCC(c1nnnn1Cc1cccs1)N1CCN(C)CC1 (stereo not given)	none
O=c1cc(CSc2nnnn2-c2ccccc2)nc2sccn12	Pf growth 96h inconclusive (no result: NS1 inh)
CCn1c(SCC(=O)N2CCCc3ccccc32)nnc1-c1cccs1	Pf growth 48h inconclusive
CSc1ccc(S(=O)(=O)N(C)Cc2ccccc2)cc1	none
COc1ccc(N2CC(C(=O)Nc3ccccc3N3CCCC3)CC2=O)c(OC)c1 (stereo not given)	none (no result: NS1 inh)
COc1ccc(CNC(=O)C(=O)NCCC2CCCCN2S(=O)(=O)c2ccccc2)cc1 (stereo not given)	Pf growth 96h inconclusive, Pf growth 48h 11.7µM (no result: NS1 inh)
CCOc1ccc(N(CC(=O)NC(C)(C)C)C(=O)CCC(=O)Nc2nccs2)cc1	none
COc1cc(/C=C/CNC[C@H]2O[C@@H](n3cnc4c(N)ncnc43)[C@H](O)[C@@H]2O)ccc1O	none (no result: Pf growth 96h, Pf growth 48h, SARS PLpro yeast, NS1 inh)
O=C(O)c1ccc(NS(=O)(=O)Cc2ccccc2)cc1	none (no result: RE007 growth inh, Pf growth 96h, Pf growth 48h, SARS PLpro yeast)
CCOC(=O)C1=C(C)NC2=C(C(=O)CC(C)(C)C2)C1c1ccc(O)c(OCC)c1 (stereo not given)	Pf growth 48h inconclusive
COc1cccc(NC(=O)N(C)C[C@H]2Oc3cc(Br)ccc3S(=O)(=O)N([C@H](C)CO)C[C@H]2C)c1	none (no result: Pf growth 96h, Pf growth 48h, SARS PLpro yeast, NS1 inh)
O=C(O)CN1C(c2ccccc2)=Nc2ccc(Br)cc2C1c1ccccc1 (stereo not given)	none
Cn1c(=O)c(C(=O)COC(=O)c2cc(-c3ccccc3)nc3ccccc23)c(N)n(Cc2ccccc2)c1=O	Pf growth 96h inconclusive, Pf growth 48h inconclusive (no result: RE007 growth inh)
Cc1ccc(NC(=O)CSc2ccc3c(c2)OCCO3)nc1	none (no result: NS1 inh)
NNC(=O)c1ccc(NS(=O)(=O)c2ccc(Br)cc2)cc1	none (no result: RE007 growth inh)
CC(C)Sc1nc2c(c(=O)[nH]c(=O)n2C)n1Cc1ccc(Cl)cc1	Pf growth 96h 13µM, Pf growth 48h inconclusive
C=C1C[C@H](O[C@@H]2O[C@H](CO)[C@@H](O)[C@H](O)[C@H]2O)[C@@H]2[C@H](OC(=O)[C@H]2C)[C@H]2[C@H](C)[C@H](O)C[C@@H]12	none (no result: Pf growth 96h, Pf growth 48h, NS1 inh)
O=C1CC(N2CCOCC2)C(=O)N1Cc1ccc(N2CCCC2=O)cc1 (stereo not given)	none (no result: Pf growth 48h)
Cc1ccc(CN(CC(O)COc2cccc3[nH]cc(C)c23)C(C)(C)C)cc1 (stereo not given)	Pf growth 96h 10.4µM, Pf growth 48h 10.4µM
CCOC(=O)C(C)Sc1nc2c(c(=O)[nH]c(=O)n2C)n1Cc1ccc(Cl)cc1 (stereo not given)	Pf growth 96h inconclusive, Pf growth 48h inconclusive
CCSc1nnc(NC(=O)C2Cc3ccccc3CN2S(=O)(=O)CC)s1 (stereo not given)	Pf growth 96h 13µM
CCOc1ccc(NC(=O)CNc2cccc(S(=O)(=O)N3CCCCCC3)c2)cc1OCC	none (no result: Pf growth 96h, Pf growth 48h, NS1 inh)
CCCN(C)C1CN(Cc2cn(Cc3ccc(F)cc3)nn2)S(=O)(=O)C1 (stereo not given)	none (no result: Pf growth 96h, Pf growth 48h, SARS PLpro yeast, NS1 inh)
c1ccc(-n2cc(CN3CCCC3)c(-c3ccc4c(c3)OCO4)n2)cc1	Pf growth 96h inconclusive, Pf growth 48h 5.22µM
CC(C)(C)NC[C@H](O)CSc1nc(-c2ccc(C(N)=O)s2)cs1	Pf growth 96h 10.7µM, Pf growth 48h inconclusive (no result: RE007 growth inh, SARS PLpro yeast, NS1 inh)
C#CCOCCOCCOCCNc1nc(N2CCN(C(=O)CCCCCCCCCCNC(=O)[C@@H](CCC(=O)O)n3cc(CCCCCN)nn3)CC2)nc(N2CCN(C(=O)CCCCCCCCCCNC(=O)[C@@H](CCC(=O)O)n3cc(CCCCCN)nn3)CC2)n1	Pf growth 96h inconclusive, Pf growth 48h 2.9µM (no result: NS1 inh)
Cc1ccc(N=C2NC(=O)/C(=C/c3cccn3C)S2)cc1C	Pf growth 96h 13µM, Pf growth 48h inconclusive
O=C(NC1CCCCC1)C(c1cccc2ccccc12)n1c(=O)c(-c2ccco2)nc2ccccc21 (stereo not given)	none (no result: Pf growth 96h, Pf growth 48h, SARS PLpro yeast, NS1 inh)
CCOc1ccc2nc(NC(=O)c3ccccn3)sc2c1	RE007 growth inh 14.1µM
CCOC(=O)/C=c1\s/c(=C\c2sccc2C)c(=O)n1CC(=O)NCc1ccc(C)cc1	none (no result: RE007 growth inh)
CCCc1nc2ccccc2c(=O)n1/N=C/c1c(C)[nH]n(-c2ccc(C)cc2)c1=O	RE007 growth inh 15.8µM, Pf growth 96h 3.7µM
Nc1nc2n(n1)C(=O)CC(c1ccccc1)N2 (stereo not given)	Pf growth 96h 9.28µM (no result: NS1 inh)
C#CCOCCOCCOCCNc1nc(N2CCN(C(=O)[C@H]([C@@H](C)CC)n3cc([C@@H](N)CO)nn3)CC2)nc(N2CCN(C(=O)[C@H](Cc3cc4ccccc4[nH]3)n3cc([C@@H](N)C(C)CC)nn3)CC2)n1 (stereo not given in full)	Pf growth 96h inconclusive, Pf growth 48h inconclusive (no result: RE007 growth inh)
O=C(c1ccc(C#Cc2ccccc2)o1)N1CCN(c2ccccn2)CC1	Pf growth 96h 8.3µM
O=C(OCc1nnc(-c2ccc([N+](=O)[O-])cc2)o1)c1ccc(F)c(S(=O)(=O)N2CCOCC2)c1	none (no result: NS1 inh)
CN1CCN(NC(=O)Nc2cccc(F)c2)CC1	Pf growth 96h inconclusive
CCN1CCc2c(sc(NC(=O)c3cc4ccccc4cc3OC)c2C(N)=O)C1	Pf growth 96h inconclusive, Pf growth 48h 9.3µM
COc1cc(C(=O)ON=C2C3CC4CC(C3)CC2C4)cc(OC)c1OC	Pf growth 96h 1.47µM, Pf growth 48h 1.17µM
COc1ccccc1CNC(=O)c1cc(C2CC2)nc2c1cnn2C(C)C	Pf growth 96h 0.74µM, Pf growth 48h 0.93µM (no result: NS1 inh)
CCCCOC(=O)Cn1c(=O)c2c(nc3n2CCCCN3c2ccc(C)cc2)n(C)c1=O	Pf growth 48h 7.38µM

Screens (PubChem BioAssay)
